Assay outcomes as filed in PubChem.
JMJD2A Tudor – inhibitors of human JMJD2A Tudor domain. AID 504339. actives 4.4% (n = 390,000). Potency, µM (series often up to 114 µM), most hits filed as inhibitors. AlphaScreen JMJD2A-Tudor / H3K4me3 peptide binding. O75164; also: nearly all actives have a fitted effect of over 50% in size
Target sequence (O75164 whole entry, looked up, the tested form may be a part): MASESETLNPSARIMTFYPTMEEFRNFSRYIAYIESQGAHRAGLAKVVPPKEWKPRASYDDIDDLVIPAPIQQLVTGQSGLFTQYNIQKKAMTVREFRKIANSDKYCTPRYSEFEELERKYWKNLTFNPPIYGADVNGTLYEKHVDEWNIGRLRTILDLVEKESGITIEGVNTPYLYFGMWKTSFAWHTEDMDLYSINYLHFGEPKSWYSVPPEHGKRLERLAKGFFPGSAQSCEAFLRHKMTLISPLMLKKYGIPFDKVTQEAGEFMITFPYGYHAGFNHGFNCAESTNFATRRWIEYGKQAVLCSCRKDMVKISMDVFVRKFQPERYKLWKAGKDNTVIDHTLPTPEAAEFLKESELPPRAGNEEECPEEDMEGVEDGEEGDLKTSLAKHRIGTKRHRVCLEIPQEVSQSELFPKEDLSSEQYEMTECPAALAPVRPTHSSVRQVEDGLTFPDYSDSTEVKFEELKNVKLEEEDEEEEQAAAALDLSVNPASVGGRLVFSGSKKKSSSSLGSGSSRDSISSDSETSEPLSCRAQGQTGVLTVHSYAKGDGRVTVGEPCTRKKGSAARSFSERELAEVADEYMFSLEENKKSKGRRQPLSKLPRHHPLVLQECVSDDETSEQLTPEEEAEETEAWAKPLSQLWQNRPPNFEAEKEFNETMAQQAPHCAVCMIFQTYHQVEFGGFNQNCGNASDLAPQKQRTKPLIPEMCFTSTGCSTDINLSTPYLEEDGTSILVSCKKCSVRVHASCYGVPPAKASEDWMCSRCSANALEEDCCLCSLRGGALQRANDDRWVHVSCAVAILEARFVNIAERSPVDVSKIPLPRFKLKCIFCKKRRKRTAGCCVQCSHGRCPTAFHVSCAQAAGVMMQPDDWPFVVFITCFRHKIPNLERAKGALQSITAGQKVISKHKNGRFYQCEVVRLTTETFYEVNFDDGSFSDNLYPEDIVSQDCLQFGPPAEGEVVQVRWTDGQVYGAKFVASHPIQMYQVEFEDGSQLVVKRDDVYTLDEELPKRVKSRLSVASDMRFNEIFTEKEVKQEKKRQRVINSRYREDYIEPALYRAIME
PLK1 PBD block – PLK1 (human) polo-box domain binding inhibition; P53350; Plk1 PBD binding of FITC phosphopeptide, fluorescence polarization; Potency, µM, actives largely listed as inhibitors; actives 2.8% (n = 360,000); AID 720504; also: series mostly up to about 57 µM; nearly all actives have a fitted effect of over 65% in size
G9a inh – inhibitors of human histone lysine methyltransferase G9a; Q96KQ7; G9a H3K9 monomethylation, AlphaScreen, 2 h; Potency, µM (doses to about 102 µM), hits mostly inhibitors; actives 8.8% (n = 350,000); AID 504332; also: nearly all actives have a fitted effect of over 75% in size
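AlphaScreen detection with an anti-monomethyl H3K9 antibody quantified product after a 2 h room-temperature reaction containing 500 nM biotinylated H3K9 peptide, 20 µM SAM and 20 nM enzyme, which had been preincubated 15 min with compound.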
HP1b binding inh – inhibitors of HP1-beta chromodomain binding to methylated histone tails. P83916. AlphaScreen HP1-beta / biotin-H3K9me3 peptide binding. Potency, µM (series often up to 114 µM), most hits filed as inhibitors. actives 0.56% (n = 390,000); also: nearly all actives have a fitted effect of over 70% in size
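AlphaScreen: HP1-beta (50 nM) preformed 30 min with biotin-H3(1-18)K9me3 peptide (50 nM) in PBS pH 7.4, 0.01% Tween-20. Compound added for 30 min at RT, then streptavidin donor/nickel chelate acceptor beads (10 ug/mL) for 30 min.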
PI5P4K alpha inh – blocks human PI5P4K alpha kinase activity. PI5P4Kalpha enzyme, ADP-Glo luminescence, 60 min; hits give low values. P48426. max response, %. actives 1.2% (n = 330,000); active = max response of -50% or lower; inconclusive = between -30% and -50%; inactive = -30% or higher; also: value at the top dose of about 77 µM
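qHTS, 1536-well: enzyme/substrate mix, compound by pin tool, 5 microM ATP final; RT 60 min; ADP-Glo reagents 1 (45 min) then 2 (30 min); luminescence.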
BAZ2B block – inhibitors of human BAZ2B bromodomain; AlphaScreen BAZ2B-H3K14Ac peptide displacement; Potency, µM (series often up to 114 µM), usual class: inhibitors; actives 4.4% (n = 360,000); also: nearly all actives have a fitted effect of over 60% in size
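BAZ2B 50 nM plus b-H3(5-23)K14Ac 50 nM, PBS pH 7.4/0.01% Tween-20, 30 min RT; compound added (max 110 uM), 30 min RT; streptavidin donor/Ni-chelate acceptor beads 10 ug/mL final, 20 min dark; AlphaScreen read.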
Hits are given with their value; – = inactive; ? = inconclusive; · = not tested or not shown; [ ] = remark or other dose. Compounds with a hit are over-represented: about 12% of the library has one in this group of screens. Unless noted, calls follow the shape of the dose curve; as a rule, active = well fitted curve in the direction sought with a large enough effect; inconclusive = small, poorly fitted or top-dose-only effect, or another doubt; inactive = no such curve, though single readings can be large; an effect the other way counts as inactive or inconclusive.

SMILES	JMJD2A Tudor	PLK1 PBD block	G9a inh	HP1b binding inh	PI5P4K alpha inh	BAZ2B block
CC(=O)Nc1ccc(-c2csc(NC(=O)c3ccc(C)o3)n2)cc1	–	–	45µM	–	–	–
COc1ccc(-c2ccc(C(=O)N3CCOCC3)c3occc23)c(C)c1	·	–	·	·	–	·
COc1ccc(-c2csc(Cc3nnc(N4CCOCC4)n3-c3ccccc3)n2)cc1OC	63µM	–	?	–	·	?
Cc1ccc(S(=O)(=O)N2CCCC(c3nc(-c4ccc(C)o4)no3)C2)cc1 (stereo not drawn)	–	–	–[2.33 µM]	–	·	–
O=C(N/N=C/c1cc(O)ccc1Br)c1cccnc1	45µM	–	·	–	–	7.1µM
Cn1c(Cn2nnc3ccccc32)nnc1SCC(N)=O	–	–	?	–	·	–
CCOC(=O)C1CCCCN1Cc1cc(OC)ccc1OC (stereo not drawn)	17.8µM	–	12.6µM	?	·	?
COc1ccc(Oc2ncc3nc(-c4cccs4)c(=O)n(Cc4cccc(OC)c4)c3n2)cc1	·	·	–[12.7 µM]	·	·	·
Cc1ccc(CCNC(=O)c2cc3sccc3n2Cc2ccc(F)cc2)cc1	–	·	–	–	·	–
Cc1ccc(-c2cc(NC(=O)COc3ccc(Cl)cc3C)on2)cc1	–	·	–	–	·	–
COC(=O)C1=COC(C)C2CN3CCc4c([nH]c5cc(OC)c(OC)cc45)C3CC12 (stereo not drawn)	25µM	–	–[12.7 µM]	?	–	50µM
Cn1c(C(C#N)C2=C(Cl)C(=O)N(c3ccccc3)C2=O)nc2ccccc21 (stereo not drawn)	·	·	14.1µM	·	·	8.91µM
COc1ccc(/C=N/N2C(=O)C3C4C=CC(C4)C3C2=O)cc1[N+](=O)[O-] (stereo not drawn)	–	–	–	–	–	?
N#CCCn1c(=O)c(-c2ccc(F)cc2)nc2cnc(Oc3cccc(Cl)c3)nc21	·	·	–[12.7 µM]	·	·	·
Brc1cccc(CNc2nc3ccccc3n2CCN2CCCCC2)c1	–	–	?	–	–	–
O=[N+]([O-])c1ccccc1Nc1nc(-c2cccnc2)cs1	35.5µM	–	?	?	–	14.1µM
CCCCn1c(-c2cccnc2)n[nH]c1=S	8.9µM	–	25µM	–	–	–
O=S(=O)(NCCSc1nc2ccccc2o1)c1ccccc1	–[11.4 µM]	8.4µM	–	–	?	–
Cc1ccc2nc3c(cc(C(N)=S)c(=N)n3CCCOC(C)C)c(=O)n2c1	?	–	22.4µM	?	·	–
O=C(CCSCc1ccc(Cl)cc1)NCc1ccco1	–	–	–	–	–	?
CCCOc1ccc(Oc2ccc(S(=O)(=O)N3CCN(C)CC3)cn2)cc1	–	–	–	–	–	–
Cc1ccccc1N(Cc1cc(=O)[nH]c2ccccc12)C(=O)C(C)C	–	–	79.4µM	–	–	–
O=S(=O)(c1ccc(NC(=S)N2CCN(c3ccc(O)cc3)CC2)cc1)N1CCOCC1	?	–	20µM	–	–	·
Cc1cc(C)cc(N(CCC#N)C(=O)COC(=O)Cn2[nH]c(=O)c3ccccc3c2=O)c1	–	–	·	–	–	·
CCCCn1c(C23CC4CC(CC(C4)C2)C3)n[nH]c1=S	32µM	–	·	–	–	–
SMILES	JMJD2A Tudor	PLK1 PBD block	G9a inh	HP1b binding inh	PI5P4K alpha inh	BAZ2B block
Cc1ccc(-n2ncc3c2CC(C)(C)CC3NC(=O)CCc2c(C)noc2C)cc1 (stereo not drawn)	–	–	–	–	–	–
Cn1c(=O)[nH]c(=O)c2c1nc(NN)n2CCOc1ccccc1	?	–	11.2µM	–	?	–
Cc1c(C(=O)c2ccc(N(C)C)cc2)c2ccccn2c1CCC#N	?	–	45µM	?	–	?
CN(CCOc1ccccc1)C(=O)c1ccc(N2CCCC2)c([N+](=O)[O-])c1	?	–	50µM	?	–	?
Cc1ccc(C2C(C#N)=C(N)SC(N)=C2C#N)cc1	?	–	45µM	–	-85	–
CCOC(=O)c1[nH]c(C)c(CCC(=O)Nc2cc(C)ccc2OC)c1C	–	·	–	–	·	–
COc1ccc(C(=O)NC(=S)NNC(=O)[C@H]2C[C@@H]2c2ccccc2)cc1OC	–	–	44.7µM	–	–	–
COc1ccc(OC)c(CNS(=O)(=O)c2ccc3c(c2)CCCN3C(C)=O)c1	–	·	–	–	·	–
CC(C(=O)N1CCCC1)N(c1ccc(Cl)cc1)S(C)(=O)=O (stereo not drawn)	·	–	·	·	–	·
Cc1cc(C)cc(NC(=O)Nc2cc(S(=O)(=O)N(C)C)ccc2C)c1	–	–	–	–	–	–
COc1ccc(CNC(=O)Nc2nc(C(N)Cc3ccc(C(F)(F)F)cc3)cs2)cc1 (stereo not drawn)	·	–	·	·	–	·
CN(C)CCCOc1cccc(Cl)c1	18µM	–	14µM	?	–	79µM
Cc1ccc2oc3c(c(=O)c2c1)C(c1cccc(O)c1)N(CCCN1CCOCC1)C3=O (stereo not drawn)	–	·	–	–	·	–
CCOc1ccc(-c2nnc(SCC(=O)NC3CCCC3)nc2-c2ccc(OCC)c(OC)c2)cc1OC	–	·	?	–	·	–
COCCn1c(-c2ccc(-c3ccc([N+](=O)[O-])cc3Br)o2)nc2c1c(=O)[nH]c(=O)n2CC(C)C	–	–	35.5µM	–	–	–
O=C(O)c1cc(N/N=C/c2c(O)ccc3ccccc23)ccc1Cl	?	16.8µM	20µM	?	–	39.8µM
O=C(O)CCCCCN1C(=O)/C(=C\c2ccncc2)SC1=S	–	–	–	–	–	–
CC1CC(CC(=O)Nc2nc(-c3ccccc3)cs2)C(=O)O1 (stereo not drawn)	–	–	–	–	–	–
O=C(O)CCCCCN1C(=O)/C(=C\c2ccc(-c3ccc(Cl)cc3)o2)SC1=S	32µM	–	?	40µM	–	?
Cc1ccc(CNS(=O)(=O)c2ccc(F)c(F)c2)n1C	–	–	45µM	–	–	–
CC1(C(=O)NS(=O)(=O)c2ccccc2Cl)CCN1C(=O)Cc1ccc(Cl)cc1Cl (stereo not drawn)	·	–	·	·	–	·
Cc1nc(CCNC(=O)CC2C(=O)NCCN2Cc2ccccc2)sc1C (stereo not drawn)	–	–	·	–	–	–
O=c1c2cc3c(cc2n(Cc2cccc(F)c2)c(=O)n1Cc1nc(-c2ccccc2)no1)OCO3	–	·	–	–	·	–
O=S(=O)(c1ccccc1)N1CCC2(CCCN(c3ccncc3)C2)CC1	·	·	–[12.7 µM]	·	·	·
O=C(NCC1CCCO1)c1nc2c(nnn2Cc2ccc(F)cc2)c(=O)[nH]1 (stereo not drawn)	?	–	50µM	–	·	–
